Data on five compounds can be found in PubChem BioAssay (Tox21).

The nature of assay [1]: qHTS assay to identify small molecule antagonists of the retinoid acid receptor (RAR) signaling pathway - cell viability counter screen (AID 1159551). Further: nearly all actives have a fitted effect of over 35% in size. Further: potency means the concentration at half of the fitted maximal effect. A digest of the protocol: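 C3RL4 cells were seeded overnight at 37 C, then treated with compounds plus 1 uM (final) retinol for 6 h at 37 C. Viability was read as ATP by CellTiter-Glo luminescence after 30 min at room temperature.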
(In general: qHTS replaces the single test concentration by a dilution series.)

A short description of assay [2]: qHTS assay to identify small molecule agonists of the retinoic acid receptor (RAR) signaling pathway (AID 1159553). Further: potency means the concentration at half of the fitted maximal effect. An outline of the steps: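 C3RL4 cells carrying a RARE luciferase reporter were plated overnight at 37 C, then exposed to compounds in DMSO for 6 hr at 37 C and 5% CO2. Luminescence was read 30 min after luciferase reagent addition at room temperature.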

The nature of assay [3]: qHTS assay to identify small molecule antagonists of the estrogen related receptor (ERR) signaling pathway from Tox21 library - cell viability counter screen (AID 1224834). Further: nearly all actives have a fitted effect of over 30% in size. Further: potency means the concentration at half of the fitted maximal effect. An outline of the steps:
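ERR reporter cells were plated 6 h before compound addition, then exposed to test compounds in DMSO for 17.5 h at 37 C. Viability was read as CellTiter-Fluor fluorescence after a 30-minute incubation at 37 C.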

Assay [4] concerns the target Luciferin 4-monooxygenase (Photinus pyralis) (UniProt P08659). Briefly: qHTS assay to identify small molecule inhibitors of firefly luciferase (AID 1224835). Further: nearly all actives have a fitted effect of over 25% in size. Further: potency means the concentration at half of the fitted maximal effect. A digest of the protocol:
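Inhibition of purified Photinus luciferase is measured by luminescence. Substrate levels (D-luciferin, ATP) sit at their KM values. Each compound is tested in a concentration series.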

A short description of assay [5]: qHTS assay to identify small molecule agonists of the constitutive androstane receptor (CAR) signaling pathway - cell viability counter screen (AID 1224836). Further: nearly all actives have a fitted effect of over 45% in size. Further: potency means the concentration at half of the fitted maximal effect. A digest of the protocol: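 Double-stable HepG2 hepatoma cells (hCAR plus CYP2B6-2.2kb) are treated for 23 h at 37 C with test compounds in 15-point concentration series. PK11195 at 0.75 uM final is co-added. Cell viability is quantified by CellTiter-Fluor.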

Assay [6] can be described thus: qHTS assay to identify small molecule antagonists of the estrogen related receptor signaling pathway with the pleiotropic PPARgamma coactivator (PGC) from Tox21 10K library - cell viability counter screen (AID 1224840; active means well fitted cell-killing curve with a large enough effect in the repeat runs, not every such curve was filed as active; further: nearly all actives have a fitted effect of over 40% in size). A digest of the protocol:
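PGC/ERR cells were seeded at 2,000 cells/well and left 6 hours at 37 C/5% CO2 before pin-tool addition of compounds in DMSO. After 17.5 hours at 37 C, CellTiter-Fluor was added and fluorescence read 30 minutes later.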

Assay [7] in a line: qHTS assay to identify small molecule antagonists of the estrogen related receptor signaling pathway with the pleiotropic PPARgamma coactivator (PGC) from Tox21 10K library (AID 1224841; call rule not given here; further: series mostly up to about 92 µM; actives are mostly falling curves and most rising ones were filed inactive; nearly all actives have a fitted effect of over 50% in size). An outline of the steps:
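PGC/ERR reporter cells were seeded at 2,000 cells/well and held 6 hours at 37 C/5% CO2 before pin-tool addition of compounds in DMSO. After 18 hours at 37 C, One-Glo was added and luminescence read after 30 minutes at room temperature.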

Assay [8] is described as follows: qHTS assay to identify small molecule agonists of the estrogen related receptor signaling pathway with the pleiotropic PPARgamma coactivator (PGC) from Tox21 10K library (AID 1224842). Further: nearly all actives have a fitted effect of over 15% in size. Further: potency means the concentration at half of the fitted maximal effect. An outline of the steps: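 Luminescence from One-Glo (30 min, room temperature) measured after PGC/ERR cells had 18 h at 37 C with pinned compound (23 nL in DMSO). Cells had been seeded at 2,000 per well and pre-incubated 6 h.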

Assay [9] deals with Thyrotropin receptor (Homo sapiens) (UniProt P16473). Kind of assay: qHTS assay to identify small molecule agonists of the thyroid stimulating hormone receptor (TSHR) signaling pathway (AID 1224843; calls by dose curve; further: nearly all actives have a fitted effect of over 45% in size). An outline of the steps:
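Screening of the Tox21 10K collection used HEK293 cells engineered with TSHR at 800 cells per well. After a 30-min room-temperature compound exposure, HTRF cAMP reagents were added and fluorescence recorded 1 h later.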

The nature of assay [10]: qHTS assay to identify small molecule antagonists of the retinoic acid receptor (RAR) signaling pathway (AID 1159552; further: nearly all actives have a fitted effect of over 50% in size; further: potency means the concentration at half of the fitted maximal effect). A digest of the protocol: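 Antagonism of retinol-induced RARE reporter activity was measured in C3RL4 cells. Exposure to compounds and 1 uM final retinol lasted 6 hr at 37 C, with luminescence as endpoint.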
A short description of assay [11]: qHTS assay to identify small molecule antagonists of the constitutive androstane receptor (CAR) signaling pathway - cell viability counter screen (AID 1224837). Further: nearly all actives have a fitted effect of over 45% in size. Further: potency means the concentration at half of the fitted maximal effect. An outline of the steps: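 HepG2 cells stably expressing hCAR and a CYP2B6-2.2kb reporter were plated and pre-incubated 4 hr at 37 C/5% CO2, then given compounds at 15 concentrations plus 50 nM CITCO (final). After 23 hr, viability was read by CellTiter-Fluor fluorescence.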

Assay [12] deals with Nuclear receptor subfamily 1 group I member 3 (Homo sapiens) (UniProt Q14994). Kind of assay: qHTS assay to identify small molecule antagonists of the constitutive androstane receptor (CAR) signaling pathway (AID 1224838). Further: nearly all actives have a fitted effect of over 40% in size. Further: potency means the concentration at half of the fitted maximal effect. A digest of the protocol:
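HepG2 cells stably co-transfected with hCAR and a CYP2B6-2.2kb luciferase reporter were seeded 4 h before compound addition at 15 concentrations. Cells were stimulated with 50 nM CITCO (final) for 24 h at 37 C; luciferase luminescence was then read.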

For assay [13] the target is unchanged. Kind of assay: qHTS assay to identify small molecule agonists of the constitutive androstane receptor (CAR) signaling pathway (AID 1224839).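 Further: HepG2 cells stably carrying human CAR and a CYP2B6 luciferase reporter; series mostly up to about 92 µM; nearly all actives have a fitted effect of over 15% in size.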 A digest of the protocol: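 Readout: firefly luciferase luminescence via ONE-Glo. System: HepG2 double-stable for hCAR and CYP2B6-2.2kb. Conditions: 15-point compound titration, PK11195 at 0.75 uM final, 24 h incubation.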

Values joined by “and” are separate entries in the source; they are usually repeats but may differ in a detail not shown here. Equal entries are not always repeated. Inconclusive results are not listed. Active and inactive are the calls of the source. Unless noted, the call rests on the fitted dose curve; in most records, active means well fitted curve in the direction sought with a large enough effect in the repeat runs; inconclusive means weak or mixed curves; inactive means no such curve, though single readings can be large; an effect the other way counts as inactive or inconclusive.

Sequence of Luciferin 4-monooxygenase (Photinus pyralis) (P08659 whole entry, looked up): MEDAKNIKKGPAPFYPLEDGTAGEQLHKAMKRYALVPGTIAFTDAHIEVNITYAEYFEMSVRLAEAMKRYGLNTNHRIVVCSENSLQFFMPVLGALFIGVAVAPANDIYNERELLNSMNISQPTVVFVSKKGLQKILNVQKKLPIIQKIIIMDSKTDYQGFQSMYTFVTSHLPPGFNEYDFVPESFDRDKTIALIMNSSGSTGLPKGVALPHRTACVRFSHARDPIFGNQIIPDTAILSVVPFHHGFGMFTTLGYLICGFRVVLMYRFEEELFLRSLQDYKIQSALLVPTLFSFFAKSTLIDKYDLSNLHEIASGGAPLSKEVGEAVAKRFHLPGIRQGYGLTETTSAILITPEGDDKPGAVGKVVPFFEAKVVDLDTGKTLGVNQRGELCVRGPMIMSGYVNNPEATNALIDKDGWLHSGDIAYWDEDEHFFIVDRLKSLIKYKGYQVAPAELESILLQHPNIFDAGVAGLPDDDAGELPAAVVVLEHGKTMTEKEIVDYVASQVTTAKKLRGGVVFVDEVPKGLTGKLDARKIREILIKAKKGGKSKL
Sequence of Thyrotropin receptor (Homo sapiens) (P16473 whole entry, looked up): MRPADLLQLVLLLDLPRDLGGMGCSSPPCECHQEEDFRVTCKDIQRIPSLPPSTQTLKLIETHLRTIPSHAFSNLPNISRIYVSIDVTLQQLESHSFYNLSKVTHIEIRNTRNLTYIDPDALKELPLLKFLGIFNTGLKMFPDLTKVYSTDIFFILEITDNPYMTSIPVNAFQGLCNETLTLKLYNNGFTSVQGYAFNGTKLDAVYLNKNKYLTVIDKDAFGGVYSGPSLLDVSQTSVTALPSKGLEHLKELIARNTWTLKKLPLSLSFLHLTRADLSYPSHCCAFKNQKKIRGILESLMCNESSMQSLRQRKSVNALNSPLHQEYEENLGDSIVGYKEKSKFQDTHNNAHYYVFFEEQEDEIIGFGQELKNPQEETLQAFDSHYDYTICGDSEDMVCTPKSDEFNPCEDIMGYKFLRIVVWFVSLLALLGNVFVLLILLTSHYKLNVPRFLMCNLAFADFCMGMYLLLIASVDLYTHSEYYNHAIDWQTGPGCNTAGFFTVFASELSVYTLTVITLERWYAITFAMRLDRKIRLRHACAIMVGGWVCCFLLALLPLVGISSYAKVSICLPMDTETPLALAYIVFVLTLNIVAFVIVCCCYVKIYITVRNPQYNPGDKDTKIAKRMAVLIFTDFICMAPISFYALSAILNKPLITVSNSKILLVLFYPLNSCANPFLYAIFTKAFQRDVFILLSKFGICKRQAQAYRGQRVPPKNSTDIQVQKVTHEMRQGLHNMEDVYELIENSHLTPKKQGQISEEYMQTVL
Sequence of Nuclear receptor subfamily 1 group I member 3 (Homo sapiens) (Q14994 whole entry, looked up): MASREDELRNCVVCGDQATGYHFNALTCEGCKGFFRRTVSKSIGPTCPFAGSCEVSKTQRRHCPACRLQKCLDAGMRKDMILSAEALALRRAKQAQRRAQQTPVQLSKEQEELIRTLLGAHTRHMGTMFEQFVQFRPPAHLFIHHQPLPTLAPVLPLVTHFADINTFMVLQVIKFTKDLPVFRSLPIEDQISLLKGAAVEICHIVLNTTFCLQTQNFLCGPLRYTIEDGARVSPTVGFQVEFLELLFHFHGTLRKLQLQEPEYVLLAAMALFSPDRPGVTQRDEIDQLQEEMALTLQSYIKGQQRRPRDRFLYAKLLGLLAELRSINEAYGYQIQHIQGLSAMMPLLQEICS

Regarding `c1ccc2sc(SSN3CCOCC3)nc2c1`, the Potency in assay [1] is 61 µM (active); in [4], 22.4 µM (active) and 15.9 µM (active). The Potency result in [2], in assay [3], in [5], in assay [6], in assay [7] and in [8] was “inactive” throughout. Besides, the Potency result in assay [9] is “inactive”.
Turning to `c1cc(N(CC2CO2)CC2CO2)ccc1OCC1CO1` (configuration not stated), the Potency result in assay [1], in [10], in assay [4], in assay [13], in [7] and in [9] was “inactive” each time. Further, the Potency in assay [5] was 61.1 µM (active); in [11], 54.5 µM (active); in assay [12] it was 68.6 µM (active); in [8], 9.7 µM (active).
As for `COc1cccc2c1C(=O)c1c(O)c3c(c(O)c1C2=O)C[C@@](O)(C(=O)CO)C[C@@H]3O[C@H]1C[C@H](N)[C@H](O)[C@H](C)O1`, the Potency entry in assay [1], in assay [2], in assay [13], in assay [7] and in assay [9] was “inactive” in each case. Moreover, the Potency is 3.85 µM (active) in [10]; 2.17 µM (active) and 6.68 µM (active) in [3]; 15.5 µM (active) in [4]; 6.85 µM (active) and 6.68 µM (active) in assay [5]; 2.17 µM (active) and 5.96 µM (active) in assay [11]; 137 nM (active) and 1.06 µM (active) in [12]. For the same compound, the Potency in [8] was 216 nM (active) and 596 nM (active).
Take `NNc1ccc(C(=O)O)cc1`: the Potency result in [1], in [10], in [3], in [5], in assay [11] and in assay [6] was “inactive” in each case. The Potency result in [9] is “inactive”. The Potency is 43.9 nM (active) and 24.6 µM (active) in assay [2]; 32.1 µM (active) and 4.53 µM (active) in assay [4].
Take `CCCCOCCOCCOCCO`: the Potency entry in assay [1], in [10], in assay [3], in assay [4], in assay [5] and in assay [11] was “inactive” in each case. For the same compound, the Potency result in assay [12], in assay [13], in assay [6], in [7], in assay [8] and in [9] was “inactive” in each case.
